From PubChem
D1 antag = blocks dopamine activation of the human D1 receptor | P21728 | HEK293 TREx D1 cells, calcium flux, dopamine EC80; hits give low values | activity change, negative = inhibition, % at 10 µM | 3.2% of 360,000 active; in the data active means activity change below about -30%; further: on the % scale 0 is the no-effect control and ±100 the full control effect
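Calcium flux readout: force-coupled, inducible Hek293 Trex D1 line, cells induced overnight at 30 C with tetracycline, dye-loaded 30–90 min at RT. Antagonism scored against EC80 dopamine challenge given 180 s after compound.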
D1 PAM = enhances dopamine response at the human D1 receptor; P21728; HEK293 TREx D1 cells, calcium flux, dopamine EC20 potentiation; potentiation, % at 10 µM; 0.036% of 360,000 active; AID 504651; in the data active means potentiation above about 30%; further: 0% is about no effect
TRHR PAM = allosterically enhances the human TRH receptor. P34981. TRHR cells, fluo-8 calcium fluorescence, EC20 TRH enhancement. enhancement, % at 2 µM. 0.66% of 360,000 active; in the data active means enhancement above about 30%; further: 0% is about no effect
Target sequence (P34981 whole entry, looked up): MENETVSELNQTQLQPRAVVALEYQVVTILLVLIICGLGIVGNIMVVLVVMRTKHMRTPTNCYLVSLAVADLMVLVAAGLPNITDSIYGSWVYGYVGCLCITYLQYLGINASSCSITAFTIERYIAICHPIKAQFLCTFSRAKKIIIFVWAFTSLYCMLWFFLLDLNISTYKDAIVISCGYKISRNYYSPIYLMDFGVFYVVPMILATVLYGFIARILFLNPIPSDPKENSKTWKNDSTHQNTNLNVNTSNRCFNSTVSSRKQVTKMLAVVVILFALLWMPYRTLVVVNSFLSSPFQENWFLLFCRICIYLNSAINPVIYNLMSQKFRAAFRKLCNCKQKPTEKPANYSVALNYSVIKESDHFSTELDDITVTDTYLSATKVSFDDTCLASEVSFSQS
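TRHR-expressing cells loaded with fluo-8 calcium dye were read kinetically (ex 480/em 530) during compound addition, then stimulated with an EC20 of TRH (10 nM final). Enhancement of the Gq-mediated intracellular calcium response was scored.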
D1 ag = activates the human D1 dopamine receptor. 1% of 360,000 active. HEK293 T-REx D1 cells, calcium flux, agonist mode. P21728. AID 504660. activation, % at 2 µM; further: 0% is about no effect
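Inducible HEK293 T-REx D1 cells, force-coupled to calcium signalling, were plated at 4000 cells/well with tetracycline and held overnight at 30 C. After no-wash calcium dye loading, compound-evoked calcium rise over 180 s flagged agonists.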
TRHR ag = TRH receptor (human) agonism. activation, % at 2 µM. 0.18% of 360,000 active. TRHR cells, calcium flux fluo-8, FDSS agonist mode. AID 493084. P34981; further: 0% is about no effect
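Agonist-mode FDSS calcium read (Ex 480/Em 530, 1 s cycles) in 1536-well TRHR cells with fluo-8 dye, after 10-cycle baseline and 23 nL compound addition; TRH at EC20 (10 nM final) added afterwards for the enhancer phase.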
Numbers without * were called inactive; . = no result given. An excerpt weighted towards active compounds, which were near 4.7% of everything screened. Unless noted, no stated cut-off is given here; in the data, active means activation above about 30%; inactive means the rest.

SMILES	D1 antag	D1 PAM	TRHR PAM	D1 ag	TRHR ag
CCCN(C(=O)c1sc2nc3n(c(=O)c2c1C)CCCC3)c1ccccc1C	5	1	1	3	0
COc1ccc(S(=O)(=O)Nc2cccc(C(C)=O)c2)cc1Br	-2	5	-2	6	0
COc1cccc(-c2ccc(NC(=O)C3CCCN(Cc4cnc(C)n4C)C3)cc2)c1 (stereo not given)	-4	-17	-5	5	1
CCNc1ccccc1CP(=O)(c1ccccc1)c1ccccc1O (stereo not given)	-1	-6	5	35*	18
O=C(COC(=O)c1ccc(Cl)cc1[N+](=O)[O-])NC(=O)c1ccccc1	-11	1	-3	4	1
CCc1c(C)c2ccc(OCC(=O)OC)cc2oc1=O	6	-4	-2	5	0
CCOC(=O)c1c(C)[nH]c(C(=O)N(C)CC(=O)Nc2ccc(OC)cc2)c1C	-68*	4	7	1	0
CC(NC(=O)CN1C(=O)NC2(CCc3ccccc32)C1=O)c1ccc2c(c1)OCCO2 (stereo not given)	-42*	-3	0	-1	-1
Cc1ccc2nc(Cl)c3cc(C(=O)NC4CCCCC4)sc3c2c1	-18	-1	-3	-1	0
COc1cc2c(=O)n(CC3CCCO3)c(=O)n(CC(=O)Nc3cccc(Cl)c3)c2cc1OC (stereo not given)	-44*	-3	-10	0	-1
O=C(NCc1cccnc1)c1nnc(Cc2ccc(F)cc2)o1	-2	-4	-7	1	0
Cc1ccc2c(c1)C(=O)CC1(CCC(C(C)(C)C)CC1)O2 (stereo not given)	-31*	-2	-1	4	0
Cc1ccc(S(=O)(=O)Nc2ccc3nc(C)sc3c2)cc1	-34*	-1	3	15	0
Cc1ccc(-c2noc(CCCC(=O)N3CCOCC3)n2)cc1	3	1	-4	1	1
CCc1cccc(C)c1NC(=O)Cn1ccn(-c2cccc(OC)c2)c(=O)c1=O	-14	-4	2	18	2
COc1ccccc1NC(=O)Cn1c(=O)n(-c2cccc(Cl)c2)c(=O)c2c1c1cc(C)ccc1n2C	-4	3	-4	48*	0
Cc1cc(C(=O)C(C)OC(=O)C2=NNC(=O)CC2)c(C)n1-c1ccc(OC(F)F)cc1 (stereo not given)	-11	-6	3	7	0
CCN(Cc1ccccc1)C(=O)CCS(=O)(=O)c1cc(Br)cc2c1N(C(=O)C1CC1)CC2	3	4	-8	7	0
CCCCC(=O)NC(=S)Nc1cc(C(=O)O)ccc1OC	-14	-5	2	7	0
COc1cccc(C(=O)Nc2c3c(nn2-c2ccc([N+](=O)[O-])cc2)CS(=O)(=O)C3)c1	-11	-5	-8	4	2
Cn1c(NC(=O)c2cc(Br)ccc2Cl)cc(=O)n(C)c1=O	9	-6	2	33*	0
O=C(CSC1=NS(=O)(=O)c2cc(Cl)ccc2N1)Nc1cccc(F)c1	-10	-4	5	1	-1
O=C(CSc1nc(O)c(Cc2ccccc2)c(=O)[nH]1)Nc1ccccc1	-7	1	1	1	1
N=C1/C(=C\c2coc3ccccc3c2=O)C(=O)N=C2SC(c3ccncc3)=NN12	-31*	-2	33*	256*	146*
Cc1cc(C(C)(C)CC(C)(C)C)ccc1OCCOCC[N+](C)(C)Cc1ccccc1	8	-1	-4	101*	0
COc1ccc(CN2CCc3ccc(NC(=O)CCc4ccccc4OC)cc3C2)c(O)c1	-83*	-20	-2	2	1
COc1cc(OC)cc(C(=O)NC(C(=O)Nc2ccc3c(c2)OCO3)C(C)C)c1 (stereo not given)	-9	.	0	3	1
CCN1/C(=C/C(C)=O)Sc2ccc(OC)cc21	13	-1	1	0	-1
Cc1cccc(OCc2nnc(SCC(=O)NCC3CCCO3)n2C)c1 (stereo not given)	7	-2	37*	-2	0
COc1ccc(C2C=C(c3ccc(F)cc3)Nc3nc(-c4ccc(Cl)cc4)nn32)cc1 (stereo not given)	9	-4	7	38*	-1
